Assay outcomes as filed in PubChem BioAssay.
Sampled rows, rich in hits. Any-hit rate of the full collection: about 0.84%.
SRC1 TRFRET art – TR-FRET artefact, counter-screen to PPARgamma/SRC-1 agonist assay | TR-FRET ratio at 8 µM | hit rate 0.34% among 99,000 | TR-FRET detection artefact counter-screen, emission ratio; active compounds read high | AID 1051; in the data active = TR-FRET ratio above about 2300
SRC2 TRFRET art – flags TR-FRET format artefacts in PPARgamma SRC-2 recruitment agonist screen. TR-FRET artefact counter-screen; active compounds read high. hit rate 0.4% among 200,000. AID 1049. TR-FRET ratio at 8 µM
PPARg SRC2 recr – promotes SRC-2 coactivator recruitment by human PPARgamma | PPARgamma LBD-SRC-2 recruitment, biochemical | activation, % at 8 µM | hit rate 0.34% among 200,000 | AID 1032; in the data active = activation above about 22%;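 note: 0% = vehicle and 100% = reference agonist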
Target sequence (P37231 whole entry, looked up, the tested form may be a part): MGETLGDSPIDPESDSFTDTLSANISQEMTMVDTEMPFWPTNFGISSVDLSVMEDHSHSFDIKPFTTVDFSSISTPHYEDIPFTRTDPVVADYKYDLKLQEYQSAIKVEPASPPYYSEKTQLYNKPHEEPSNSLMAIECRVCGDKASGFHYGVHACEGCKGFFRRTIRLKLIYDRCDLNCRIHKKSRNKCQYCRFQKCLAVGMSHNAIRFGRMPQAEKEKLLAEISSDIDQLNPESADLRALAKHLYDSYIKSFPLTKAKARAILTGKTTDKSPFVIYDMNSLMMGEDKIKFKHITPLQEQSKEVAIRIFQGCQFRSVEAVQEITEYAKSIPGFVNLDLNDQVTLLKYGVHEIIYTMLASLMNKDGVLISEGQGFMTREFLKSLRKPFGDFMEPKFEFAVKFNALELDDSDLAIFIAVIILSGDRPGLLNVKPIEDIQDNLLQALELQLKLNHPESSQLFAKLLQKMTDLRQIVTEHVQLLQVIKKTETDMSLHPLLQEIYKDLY
PPARg SRC1 recr – PPARgamma-driven SRC-1 recruitment agonism; P37231; PPARgamma-SRC-1 coactivator recruitment biochemical assay; activation, % at 8 µM; hit rate 0.41% among 200,000; AID 631; in the data active = activation above about 19%;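 note: 0% = DMSO and 100% = reference agonist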
SRC3 TRFRET art – flags TR-FRET format artefacts in PPARgamma SRC-3 recruitment agonist screen | TR-FRET artefact counter-screen, PPARgamma/SRC-3 format; active compounds read high | TR-FRET ratio at 8 µM | hit rate 0.39% among 99,000
PPARg SRC-3 ag – PPARgamma-driven SRC-3 recruitment agonism; biochemical PPARgamma/SRC-3 coactivator recruitment assay; P37231; hit rate 0.26% among 200,000; activation, % at 8 µM; AID 731; in the data active = activation above about 23%;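 note: 0% = DMSO and 100% = reference agonist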
Numbers without * were called inactive; . = no result shown. Cut-off read from the data, not from the text of the source, unless noted: active = TR-FRET ratio above about 2000; inactive = the rest.

SMILES	SRC1 TRFRET art	SRC2 TRFRET art	PPARg SRC2 recr	PPARg SRC1 recr	SRC3 TRFRET art	PPARg SRC-3 ag
COc1ccc2[nH]c(=S)[nH]c2c1	.	1534	13	5	.	10
NNc1nc2c(-c3ccc(F)cc3)nnn2c2ccccc12	1861	1767	9	24*	1482	6
COCc1nnc(NC(C)=O)s1	1503	1310	-10	-6	1446	-1
CCN(CC)C(=O)C1=C(C)Nc2ncnn2C1c1cccnc1 (stereo unspecified)	1722	1423	-12	-3	1479	4
O=C(Nc1cccc(NS(=O)(=O)c2ccc(S(=O)(=O)NC3CC3)cc2)c1)c1ccccn1	.	1559	7	23*	.	-2
O=C(Nc1ccc2nn(-c3ccccc3)nc2c1)c1ccc2c(c1)OCO2	.	1492	22*	6	.	-6
COc1ccccc1OC(C)C(=O)Nc1nc(-c2ccc(S(=O)(=O)N3CCOCC3)cc2)cs1 (stereo unspecified)	.	2207*	9	5	.	-12
CCCCC(=O)Nc1ccccc1Oc1ccccc1	1721	1441	-4	-9	1357	0
CCCn1c(SCC(=O)c2c[nH]c3ccccc23)nnc1-c1ccncc1	1750	1710	8	11	1707	1
COc1cc(-c2nnc(SCC(=O)N3c4ccccc4Sc4ccccc43)o2)cc(OC)c1OC	.	1583	-3	2	.	7
O=C(CSc1nnc(C2CC2)n1Cc1ccco1)NCC(F)(F)F	2315*	1660	4	2	1469	0
Cc1ccc(S(=O)(=O)Nc2ccc(-c3csc(-c4ccccc4)n3)cc2)cc1	2042	1791	6	12	2149*	6
S=C(Nc1ccc2nsnc2c1)NC1CCCCC1	2457*	1719	6	11	1898	9
O=C(Nc1ccc([N+](=O)[O-])cc1)/C(=C/c1cccc([N+](=O)[O-])c1)NC(=O)C1CCCCC1	.	1705	24*	-1	.	8
Cc1cc(N2CCC(C(=O)NC3CC3)CC2)nc(-c2ccccc2)n1	.	1506	-2	5	.	-7
CCc1ccc2nc(N3C(=O)C(O)=C(C(=O)c4ccco4)C3c3cccs3)sc2c1 (stereo unspecified)	.	2282*	36*	29*	.	28*
CC(C)OCCCNC(=O)C1CCC(CNS(=O)(=O)c2ccccc2)CC1 (stereo unspecified)	1725	1304	0	0	1406	2
Clc1cc(NCc2cccs2)ccc1N1CCOCC1	.	1448	-2	5	.	-2
O=c1oc2ccccc2cc1-c1cn2ccccc2n1	1911	1565	5	-7	3228*	60*
COc1ccc(-c2csc(N(Cc3ccccc3)C(=O)COc3ccc(Cl)cc3)n2)cc1	.	1523	2	5	.	-1
Cc1ccc(-n2c(C)cc(C(=O)COc3c(CO)cc(F)cc3CO)c2C)cc1C	2057	1818	22*	0	1503	5
O=C(CSc1ncnc2c1oc1ccccc12)N1CCN(c2ccccc2)CC1	.	1527	15	87*	.	25
COC(=O)c1cc2ccccn2c2c(C(=O)OC)c(C(=O)OC)cc1-2	.	1669	6	9	.	3
Cc1cc(C)cc(-n2c(C)cc(/C=N/NC(=O)c3ccncc3)c2C)c1	2092	1986*	4	1	1610	1
NC(=S)Nc1cccc2[nH]ccc12	1645	1374	-11	6	1330	-1
SMILES	SRC1 TRFRET art	SRC2 TRFRET art	PPARg SRC2 recr	PPARg SRC1 recr	SRC3 TRFRET art	PPARg SRC-3 ag
CCn1c2ccccc2c2cc(NC(=O)c3cc(OC)c(OC)c(OC)c3)ccc21	.	1668	6	8	.	13
CCCCOc1ccc(NC2=NC3(CCCC3)N=C(N)N2)cc1	.	2220*	41*	7	.	2
Cc1nc(SCC(=O)c2ccc(Cl)s2)c2oc3ccccc3c2n1	.	1533	0	19*	.	-9
O=C(N/N=C/c1cccs1)c1ccc(NC(=O)c2ccccc2Cl)cc1	1581	1642	-2	-7	1574	-2
COC(=O)c1c(NC(=O)COC(=O)c2ccc(C)s2)sc2c1CCCCC2	1447	1436	7	-1	1742	0
COc1cccc(-c2ccc(C#N)c(SCC(=O)NCc3ccco3)n2)c1	2097	1980*	6	16	1969	9
Nc1nc(C2CCCN2S(=O)(=O)c2ccc(Cl)cc2)cs1 (stereo unspecified)	.	1686	7	21*	.	5
CCOC(=O)c1sc(N2C(=O)C(O)=C(C(=O)c3ccco3)C2c2ccccc2)nc1C (stereo unspecified)	.	1626	13	14	.	18
CCS(=O)(=O)N1CCN(c2nc(-c3ccccc3)cs2)CC1	1774	1453	5	9	2121*	10
Cn1c(C(=O)N2CCOCC2)cnc1Sc1ncc(C(F)(F)F)cc1Cl	.	1743	22*	-1	.	10
Cc1cc(C(=O)N/N=C/c2cccc([N+](=O)[O-])c2O)n[nH]1	2259	1799	18	8	2114*	4
CCc1cc2c(=O)n(CCC(C)C)c(=S)[nH]c2s1	2042	1976*	8	11	1765	10
COc1cccc(OCc2nc3c4cnn(-c5ccccc5)c4ncn3n2)c1	.	1589	3	10	.	7
Cc1cc(C)nc(-n2nc(C)cc2NC(=O)CN2CCc3ccccc3C2)n1	.	1463	-2	-3	.	-4
Nc1ccc2c(c1)Cc1cc([N+](=O)[O-])ccc1-2	1760	2054*	11	20	1573	3
Cc1ccc(OCCNC(=O)Cc2ccc(F)cc2)cc1	1940	1585	5	6	1575	6
CCOc1ccc(-c2nn(-c3ccccc3)cc2/C=C2\SC(=S)N(C3CCS(=O)(=O)C3)C2=O)cc1 (stereo unspecified)	.	1500	-8	-4	.	-13
Cc1ccc(-n2cc(CNCCc3ncc(C)[nH]3)c(-c3ccc(F)cc3)n2)cc1	1599	1438	-5	-6	1531	-1
COc1ccc(OCC(=O)Nc2cccc3cccnc23)cc1	2429*	1763	11	2	1536	8
O=S(=O)(c1ccccc1)c1cnn2c(C(F)(F)F)cc(-c3ccccc3)nc12	.	1466	3	2	.	0
COc1nnc(-c2ccccc2)s1	1827	1706	3	7	1580	-1
Cc1ccc(N=c2ssnc2Cl)cc1	.	1546	2	0	.	8
O=C(N/N=C/c1ccco1)c1ccc(NC(=O)c2ccccc2Cl)cc1	2163	1979*	7	13	1694	3
O=C(COC(=O)c1ccccc1O)Nc1ncc(Cl)cc1Cl	2036	1547	9	4	1607	0
Cc1cc(N2CCC(C(=O)NC3CCCCC3)CC2)nc(-c2ccccc2)n1	1560	1528	4	6	2155*	10
